Assay [1] deals with Cellular tumor antigen p53 (Homo sapiens) (UniProt P04637). As to the kind of experiment: Primary qHTS for small molecule compounds that upregulate eGFP-tagged delta133p53alpha (in N-terminal) cells. (AID 2060322).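 For activation: cells pre-induced with doxycycline then dosed without doxycycline; 0% = DMSO vehicle and 100% = reference activator.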 Note: nearly all actives have a fitted effect of over 75% in size. Note: potency is the fitted concentration of half-maximal effect. The settings on record: NCI-H358 eGFP-delta133p53alpha fluorescence, 24 h; activation: hits give high values. In a few lines: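 NCI-H358 cells pre-induced 24 h with 10 ng/ml doxycycline for eGFP-delta133p53alpha, plated dox-free and exposed 24 h at 37C to titrated compounds. Fixed, Hoechst-stained; gated GFP peak intensity by laser scanning cytometry, normalized to DMSO (0%) and 57.5 uM 5-azacytidine (100%).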
Chain of Cellular tumor antigen p53 (Homo sapiens) (P04637 whole entry, looked up): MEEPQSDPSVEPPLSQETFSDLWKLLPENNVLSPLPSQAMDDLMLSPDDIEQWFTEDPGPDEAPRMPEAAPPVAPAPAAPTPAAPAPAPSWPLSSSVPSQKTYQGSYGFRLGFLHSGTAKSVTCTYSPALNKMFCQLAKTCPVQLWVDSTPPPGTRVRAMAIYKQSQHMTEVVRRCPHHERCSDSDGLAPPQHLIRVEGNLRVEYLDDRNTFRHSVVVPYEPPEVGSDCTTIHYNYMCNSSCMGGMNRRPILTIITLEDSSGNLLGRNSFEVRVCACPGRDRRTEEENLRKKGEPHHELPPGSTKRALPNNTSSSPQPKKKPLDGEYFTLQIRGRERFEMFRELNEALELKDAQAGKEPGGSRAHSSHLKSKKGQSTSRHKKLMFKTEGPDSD
(In general: qHTS replaces the single test concentration by a dilution series.)

For assay [2], the target named is Aldehyde dehydrogenase, mitochondrial (Homo sapiens) (UniProt P05091). As to the kind of experiment: qHTS for Inhibitors of the Aldehyde Dehydrogenase Family (ALDH2) Confirmatory screens (AID 2061303; active = well fitted inhibition curve with a large enough effect; title and protocol of this record describe different tests; note: nearly all actives have a fitted effect of over 45% in size; note: potency is the fitted concentration of half-maximal effect). The settings on record: ALDH inhibition qHTS; series mostly up to 45.4 µM.
Assay [3] is described as follows: qHTS for Inhibitors of the Aldehyde Dehydrogenase Family (ALDH1A2, ALDH1A3, ALDH2, ALDH3A1) (AID 2061307). For Potency: test system not described further here; potency is the fitted concentration of half-maximal effect. Note: nearly all actives have a fitted effect of over 50% in size. Particulars: ALDH inhibition qHTS; series mostly up to 50.3 µM.
Assay [4] deals with Aldehyde dehydrogenase, mitochondrial (Homo sapiens) (UniProt P05091). As to the kind of experiment: qHTS for Inhibitors of the Aldehyde Dehydrogenase Family (ALDH2) Primary screen (AID 2061308). Note: nearly all actives have a fitted effect of over 55% in size. Note: potency is the fitted concentration of half-maximal effect. The settings on record: ALDH2 enzyme inhibition qHTS, 1536-well; series mostly up to 56 µM.
Assay [5] has as its target Retinaldehyde dehydrogenase 3 (Homo sapiens) (UniProt P47895). As to the kind of experiment: qHTS for Inhibitors of the Aldehyde Dehydrogenase Family (ALDH1A3) Primary screen (AID 2061315).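 Note: plate controls were DMSO vehicle for no effect and reference inhibitor for full effect.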 Particulars: ALDH inhibition qHTS; series mostly up to 56 µM.
Assay [6] concerns the target Aldehyde dehydrogenase 1A1 (Homo sapiens) (UniProt P00352). As to the kind of experiment: qHTS for Inhibitors of the Aldehyde Dehydrogenase Family (ALDH1A1) Confirmatory screens (AID 2061316). Note: nearly all actives have a fitted effect of over 65% in size. Note: potency is the fitted concentration of half-maximal effect. Particulars: ALDH inhibition qHTS; series mostly up to 47.3 µM.
Assay [7] can be described thus: BET inhibitor-based combinations targeting novel dependencies in MECOM-rearranged (r) AML: OCI-AML3 cell line (AID 2202232). Note: potency is the fitted concentration of half-maximal effect; nearly all actives have a fitted effect of over 35% in size. The settings on record: CellTiter-Glo luminescence, 48 h; Potency: OCI-AML3 viability; series mostly up to 46 µM. In a few lines:
(§1)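 Luminescent ATP readout (CellTiter-Glo) after 48 hr drug exposure gives viability. Curves span 11 concentrations and are normalized to DMSO and empty wells. Activity is reported as area under the curve and its Z-transform within each cell line.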
(In general: In ATP-based viability assays light output follows the ATP content of the culture.)

Assay [8] in a line: BET inhibitor-based combinations targeting novel dependencies in MECOM-rearranged (r) AML: MV-4-11 cell line (AID 2202233). Note: potency is the fitted concentration of half-maximal effect; nearly all actives have a fitted effect of over 45% in size. Particulars: MV-4-11 AML viability, CellTiter-Glo luminescence, 48 h; series mostly up to 46 µM. In a few lines: (§2)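 Luminescent ATP readout (CellTiter-Glo, 15 min at room temperature) after 48 hr drug exposure gave viability. Dose-response curves, normalized to DMSO and empty-well controls, were summarized as area under the curve and its mean-centred Z-score.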

In assay [9] the target is Retinal dehydrogenase 2 (Homo sapiens) (UniProt O94788). As to the kind of experiment: qHTS for Inhibitors of the Aldehyde Dehydrogenase Family (ALDH1A2) Confirmation screens (AID 2061314). Note: nearly all actives have a fitted effect of over 65% in size. Note: potency is the fitted concentration of half-maximal effect. The settings on record: ALDH1A2 enzyme inhibition qHTS confirmation; series mostly up to 45.9 µM.
For assay [10], the target named is Retinaldehyde dehydrogenase 3 (Homo sapiens) (UniProt P47895). As to the kind of experiment: qHTS for Inhibitors of the Aldehyde Dehydrogenase Family (ALDH1A3) Validation screen (AID 2061312). Note: nearly all actives have a fitted effect of over 45% in size. Note: potency is the fitted concentration of half-maximal effect. Particulars: ALDH1A3 enzyme inhibition qHTS validation, fluorescence; series mostly up to 84.7 µM.
Assay [11] has the same target. As to the kind of experiment: qHTS for Inhibitors of the Aldehyde Dehydrogenase Family (ALDH1A3) Confirmatory screens (AID 2061311). Note: potency is the fitted concentration of half-maximal effect; nearly all actives have a fitted effect of over 60% in size. Particulars: ALDH inhibition qHTS; series mostly up to 46 µM.
Assay [12] is described as follows: BET inhibitor-based combinations targeting novel dependencies in MECOM-rearranged (r) AML: HNT-34 cell line (AID 2202234). Note: potency is the fitted concentration of half-maximal effect; nearly all actives have a fitted effect of over 35% in size. The settings on record: HNT-34 AML viability, CellTiter-Glo luminescence, 48 h; series mostly up to 46 µM. In a few lines: as §2
Assay [13] can be described thus: BET inhibitor-based combinations targeting novel dependencies in MECOM-rearranged (r) AML: UCSD-AML1 cell line (AID 2202235). Note: potency is the fitted concentration of half-maximal effect; nearly all actives have a fitted effect of over 40% in size. Particulars: UCSD-AML1 AML cells viability, CellTiter-Glo, 48 h; series mostly up to 46 µM. In a few lines: as §2
The nature of assay [14]: BET inhibitor-based combinations targeting novel dependencies in MECOM-rearranged (r) AML: AML-191 cell line (AID 2202236; note: potency is the fitted concentration of half-maximal effect; nearly all actives have a fitted effect of over 35% in size). The settings on record: AML-191 viability, CellTiter-Glo luminescence, 48 h; series mostly up to 46 µM. In a few lines:
as §1

Assay [15] can be described thus: BET inhibitor-based combinations targeting novel dependencies in MECOM-rearranged (r) AML: AML-194 cell line (AID 2202237; note: potency is the fitted concentration of half-maximal effect; nearly all actives have a fitted effect of over 40% in size). The settings on record: AML-194 (MECOM-r AML) viability, CellTiter-Glo, 48 h; series mostly up to 46 µM. In a few lines: as §1

From PubChem BioAssay (NCATS) come the findings set out here.

“And” between values parts separate entries of the source, which are not always exact repeats. Equal values may be shown once. Records with an inconclusive call do not appear. Unmarked numbers belong to inactive results. The source made the active and inactive calls. Unless noted, calls come from the whole dose curve; as a rule, active = well fitted curve in the direction sought with a large enough effect; inconclusive = small, poorly fitted or top-dose-only effect, or another doubt; inactive = no such curve, though single readings can be large; an effect the other way counts as inactive or inconclusive.

Regarding `Cc1ccc(-c2c(C(=O)CCl)n(CCCO)c3ncnc(N)c23)cc1`, the Potency in [1] was 12 µM (active). The Potency entry in assay [2], in assay [3], in assay [4], in assay [5] and in assay [6] was “inactive” throughout.
For `COc1cccc2cc(-c3nc(C4CCC(C(=O)O)CC4)n4ncnc(N)c34)[nH]c12` (stereo unspecified), the activation in assay [1] was 12.5% and 16.7%. In addition, the Potency entry in assay [2], in assay [4] and in assay [5] was “inactive” each time. Further, the Potency in assay [3] was 3.57 µM (active); in assay [7] it was 1.66 µM (active); in [8] it was 0.833 µM (active).
For `NC1(c2ccc(NC(=O)c3ccnc(-c4cc(C(=O)O)ccn4)c3)cc2)CC1`, in assay [1], the activation was 15.7%. Further, the Potency entry in assay [2], in assay [3], in assay [4] and in assay [5] was “inactive” throughout.
With `CSC(=O)OCC1=C[C@@H]2OC(=O)C3=CO[C@@H](O[C@@H]4O[C@H](CO)[C@@H](O)[C@H](O)[C@H]4O)[C@H]1[C@@H]32`, the activation in assay [1] is -22.1%. The Potency entry in assay [2], in [3], in assay [4], in assay [9] and in assay [6] was “inactive” throughout.
With `COc1cc(/C=C/C(=O)O[C@H]2[C@H](OC(=O)/C=C/c3cc(OC)c(O)c(OC)c3)O[C@H](CO[C@@H]3O[C@H](CO)[C@@H](O)[C@H](O)[C@H]3O)[C@@H](O)[C@@H]2O)ccc1O`, in assay [1], the activation was -3.57%. Further, the Potency result in [2], in [3], in assay [4], in assay [9] and in assay [6] was “inactive” in each case.
With `C/C=C1\[C@H](O[C@@H]2O[C@H](CO)[C@@H](O)[C@H](O)[C@H]2O)OC=C(C(=O)OC)[C@H]1CC(=O)OC[C@H]1O[C@@H](OCCc2ccc(O)cc2)[C@H](O)[C@@H](O)[C@@H]1O`, the activation in assay [1] is -1.53%. For the same molecule, the Potency result in assay [2], in [3], in [4] and in [9] was “inactive” in each case.
`COc1cc(NC(=O)c2ccccn2)ccc1Cl`: in assay [1], the activation was -5.25%. The Potency result in assay [2], in [3], in [4], in [9], in assay [5] and in assay [6] was “inactive” each time.
Regarding `CC(C)(Cc1ccccc1)NCC(O)c1ccc(O)c(NS(C)(=O)=O)c1` (stereo unspecified), the activation in assay [1] was -0.955%. Moreover, the Potency entry in assay [2], in assay [3], in assay [4], in assay [10], in [9] and in assay [6] was “inactive” throughout.
On to `COc1cc(/C=C/C(=O)OCC2OC(OC3(CO)OC(CO)C(O)C3O)C(O)C(O)C2O)ccc1O` (stereo unspecified), for which, in [1], the activation is 10.7%. Besides, the Potency result in [2], in assay [3], in assay [4] and in assay [6] was “inactive” each time.
Take `CCOc1ccc2ccccc2c1C(=O)N[C@@H]1C(=O)N2[C@@H]1SC(C)(C)[C@@H]2C(=O)O`: the activation in assay [1] is 5.08% and -4.77%. Moreover, the Potency result in assay [2], in [3], in assay [4], in [10], in assay [9] and in [6] was “inactive” each time.
Turning to `CC1(C)SCCN(S(=O)(=O)c2ccc(Oc3ccncc3)cc2)[C@H]1C(=O)NO`, the activation in [1] is 20.3%. The Potency result in assay [2], in assay [3], in [4] and in assay [9] was “inactive” throughout.
Take `CN(C)C(=O)Nc1cccc(-c2ccc(N(C)C)cc2)c1`: the activation in assay [1] is -14.8%. Further, the Potency entry in assay [2], in assay [3], in assay [4] and in assay [6] was “inactive” each time.
With `O=C(CN1C2=NCCN2c2ccccc21)c1ccc(-c2ccccc2)cc1`, in assay [1], the activation is 7.16%. In addition, the figures for the Potency in [2], in assay [3] and in assay [11] were 3.57 µM (active), 3.57 µM (active) and 31.6 µM (active), respectively. Moreover, the Potency result in assay [10], in assay [9] and in assay [5] was “inactive” throughout.
Consider `S=C(c1ccc(-c2ccc(Cl)c(Cl)c2)o1)N1CCCCC1`, for which the activation in [1] was -7.64%. The Potency was 2.83 µM (active) in assay [2], 12.7 µM (active) in [3], 22.4 µM (active) in [4] and 5.04 µM (active) in assay [6]. Further, the Potency entry in assay [10] and in assay [5] was “inactive” in each case.
For the molecule `COc1ccc(NC(=O)c2ccc(-c3ccc(C(=N)N)cc3C)cc2)cc1N1CCN(C)CC1`, the activation in assay [1] was 8.11%. The Potency result in [2], in [3] and in assay [4] was “inactive” each time. In addition, in assay [6], the Potency was 12.7 µM (active).
For the molecule `O=C1Nc2ccccc2-c2nc3ccccc3c(=O)n2-c2c(O)cccc21`, in [1], the activation was 23.2%. For the same molecule, the Potency entry in [2], in assay [3], in assay [4] and in assay [5] was “inactive” in each case.
Turning to `CN(C)c1ccc(C2O[C@@H](c3ccccc3)C[C@H](c3ccccc3)O2)cc1` (stereo partly specified), the activation in assay [1] is -3.34%. The Potency is 3.55 µM (active) in assay [2]; 3.57 µM (active) in assay [3]; 3.55 µM (active) in [11]; 44.7 µM (active) in assay [10]; 10 µM (active) in assay [9]; 10 µM (active) in assay [6].
Consider `Cc1ncc(-c2ccnc(Nc3ccc(S(C)(=O)=O)cc3)n2)n1C(C)C`, for which the Potency in assay [1] is 3.06 µM (active) and 2.69 µM (active); in assay [3], 11.3 µM (active); in assay [7], 2.35 µM (active); in [8], 0.59 µM (active); in assay [12], 1.48 µM (active); in assay [13], 1.32 µM (active). For the same molecule, the Potency was 1.18 µM (active) in assay [14] and 1.86 µM (active) in assay [15]. Moreover, the Potency result in [2], in [4], in assay [5] and in assay [6] was “inactive” in each case.
Regarding `CCC[C@H](N[C@@H](C)C(=O)N1[C@H](C(=O)O)C[C@@H]2CCCC[C@@H]21)C(=O)O`, in assay [1], the activation is -7.64%. In addition, the Potency entry in assay [2], in [3], in [4], in assay [9], in [5] and in assay [6] was “inactive” in each case.
